Several values for one entry are separate records, joined by “and”; a condition that tells them apart may be missing. Identical values can stand only once. Records with an inconclusive call do not appear. Where a call stands in place of a potency, no number is given. Activity calls are given as the source filed them. The call rests on the fitted dose curve; in most records, active means well fitted activation curve with a large enough effect in the repeat runs; inconclusive means weak or mixed curves; inactive means flat fitted curve, though single readings scatter.
Potency means the concentration at half of the fitted maximal effect.

The assay is described as follows: A CellTox Green Cytotoxicity Assay to monitor cytotoxicity in HEK293 cells - 16 hour (AID 1224888). Further: nearly all actives have a fitted effect of over 35% in size. The following applies: CellTox Green fluorescence; series mostly up to 76.8 µM. The text has this:
National Center for Advancing Translational Sciences [NCATS]
NIH Chemical Genomics Center [NCGC]
U.S. Environmental Protection Agency [EPA]
National Institutes of Environmental Health Sciences [NIEHS]
National Toxicology Program [NTP]
Cell-based models are critical for drug discovery. Determining the natural cytotoxic effects resulting from test compounds is an essential research activity. A CellTox Green Cytotoxicity Assay to monitor cytotoxicity in real time of continues cell culture during 40 hours of the compound treatment was used to screen Tox21 10K library compounds in Hek293 cells. CellTox Green Cytotoxicity Assay is a nonlytic, homogeneous, biofluorescent method to measure cytotoxicity in cell culture after experimental manipulation. The assay system uses a proprietary asymmetric cyanine dye that is excluded from viable cells but preferentially stains the dead cell's DNA. […] Viable cells produce no appreciable increases in fluorescence. Therefore, the fluorescence signal produced by the binding interaction with dead cell DNA is proportional to cytotoxicity.
The mixture of Hek293 cell suspension and reagents were dispensed at 600cells/6 ul/well in 1536-well tissue culture treated black solid bottom plates using a Multidrop dispenser. After the assay plates were incubated at a 37 C/5% CO2 incubator for 5 hours, 23 nL of compounds dissolved in DMSO, positive and negative controls was transferred to the assay plate by a pintool work station. The plates were incubated at 37 C for 40 hours. The fluorescence intensity were measured at 0h, 8h, 16h, 24h, 32h and 40h time points using ViewLux plate reader during compound treatment.
With `NS(=O)(=O)O`, the Potency result is “inactive”.

Take `O=S1(=O)OC(c2ccc(O)cc2)(c2ccc(O)cc2)c2ccccc21`: the Potency result was “inactive”. Then `O=C(Nc1ncc([N+](=O)[O-])s1)c1cccs1`, with “inactive”; and `NS(=O)(=O)c1cc2c(cc1Cl)NCNS2(=O)=O`, with “inactive”; and `C/C=C/C=C/C(=O)O`, with “inactive”.

Take `C1CCC(C(CC2CCCCN2)C2CCCCC2)CC1` (stereo not given): the Potency is 23.9 µM (active). Then `CCCCCCc1ccc(O)cc1O`, with “inactive”; and `Oc1ccccc1`, with “inactive”. With `CN(C)CCOC(C)(c1ccccc1)c1ccccn1` (stereo not given), the Potency entry was “inactive”. For `Cc1cn([C@H]2C=C[C@@H](CO)O2)c(=O)[nH]c1=O`, the Potency result is “inactive”.

Regarding `C[C@](N)(Cc1ccc(O)c(O)c1)C(=O)O`, the Potency result is “inactive”. Then `Cc1cc(=O)oc2cc(O)ccc12`, with “inactive”.

As for `CCOc1ccc(NC(C)=O)cc1`, the Potency result was “inactive”. Regarding `CC(=O)CC(c1ccccc1)c1c(O)c2ccccc2oc1=O` (stereo not given), the Potency entry is “inactive”. Then `CC(O)(P(=O)(O)O)P(=O)(O)O`, with “inactive”. With `COc1ccc(C(Cl)=C(c2ccc(OC)cc2)c2ccc(OC)cc2)cc1`, the Potency result was “inactive”. `Nc1c2c(nc3ccccc13)CCCC2`: the Potency entry is “inactive”.

On to `Nc1ccc(O)c([N+](=O)[O-])c1`, for which the Potency entry is “inactive”. Take `CCCC[P+](CCCC)(CCCC)CCCC`: the Potency entry is “inactive”. With `CCc1nc(N)nc(N)c1-c1ccc(Cl)cc1`, the Potency entry was “inactive”. As for `CCN(Cc1c(F)cccc1Cl)c1c([N+](=O)[O-])cc(C(F)(F)F)cc1[N+](=O)[O-]`, the Potency entry is “inactive”. With `CC12CCC(CC1)C(C)(C)O2`, the Potency result was “inactive”. Regarding `Cn1c(=O)c2c(ncn2C)n(C)c1=O`, the Potency result was “inactive”. Then `CC(C)c1c(C(=O)Nc2ccccc2)c(-c2ccccc2)c(-c2ccc(F)cc2)n1CC[C@@H](O)C[C@@H](O)CC(=O)O`, with “inactive”.

Consider `C=C(C)C(=O)OCC(C)O` (stereo not given), for which the Potency entry is “inactive”.

`CCCCC1(COC(=O)CCC(=O)O)C(=O)N(c2ccccc2)N(c2ccccc2)C1=O`: the Potency entry was “inactive”. Regarding `CCCCOC(=O)c1ccc(O)cc1`, the Potency result was “inactive”. On to `Cc1ncc([N+](=O)[O-])n1C`, for which the Potency result was “inactive”. In the case of `COc1ccc2c(c1)c(CC(=O)O)c(C)n2C(=O)c1ccc(Cl)cc1`, the Potency result is “inactive”. Regarding `Nc1ccc([N+](=O)[O-])cc1O`, the Potency result was “inactive”. In the case of `CC1(C)S[C@@H]2[C@H](NC(=O)[C@H](N)c3ccccc3)C(=O)N2[C@H]1C(=O)O` it was “inactive”; in that of `O=C1NS(=O)(=O)c2ccccc21`, “inactive”. Then `CCN(CC)C(=O)c1cccc(C)c1`, with “inactive”. Take `CCCCCCCCCCCCCCCC[N+](C)(C)Cc1ccccc1`: the Potency was 50.5 µM (active) and 44.4 µM (active) and 23.9 µM (active). Regarding `CC/C(=C(\c1ccccc1)c1ccc(OCCN(C)C)cc1)c1ccccc1`, the Potency is 39.2 µM (active) [middle of 5 runs]. In the case of `CCCc1cc(=O)[nH]c(=S)[nH]1`, the Potency result was “inactive”. Turning to `CN1CCC[C@H]1c1cccnc1`, the Potency result is “inactive”. For the compound `NC(=O)c1cccnc1`, the Potency entry is “inactive”.

As for `O=C(O)CC(O)C(=O)O` (stereo not given), the Potency entry was “inactive”. For the compound `Nc1c(N=Nc2ccc(-c3ccc(N=Nc4cc(S(=O)(=O)O)c5ccccc5c4N)cc3)cc2)cc(S(=O)(=O)O)c2ccccc12`, the Potency entry was “inactive”.
